1 sequence from PMC7862700, “An all-to-all approach to the identification of sequence-specific readers for epigenetic DNA modifications on cytosine” can be followed below.

Assay in all cases: DAPPL (digital affinity profiling via proximity ligation, sequencing); 10 mM Tris-HCl pH 7.5, 50 mM NaCl, 1 mM DTT, 4% glycerol, room temperature, 30 min; GST-TFs on glutathione beads, 16-mer random dsDNA library, 0.1% formaldehyde crosslink after washing; high values mean tight binding
The target of one assay is T1, FEV (Homo sapiens, UniProt Q99581 1-238).
T1 sequence: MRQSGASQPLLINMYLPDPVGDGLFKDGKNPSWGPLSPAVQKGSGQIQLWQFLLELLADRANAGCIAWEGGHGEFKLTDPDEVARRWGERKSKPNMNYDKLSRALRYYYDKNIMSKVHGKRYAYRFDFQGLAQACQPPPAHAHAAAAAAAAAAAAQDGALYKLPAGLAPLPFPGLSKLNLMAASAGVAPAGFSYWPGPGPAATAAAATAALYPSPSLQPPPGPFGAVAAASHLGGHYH
Conditions: protein: recombinant; tags: N-terminal GST; dsDNA, one strand shown. The method in brief:
(§1)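 Binding signal is defined as a hexamer's read frequency for one factor over its frequency for the tag-only sample. To obtain reads, GST-fused human transcription factors were expressed in yeast, captured on glutathione beads, barcoded with DNA and pooled with that sample. Pools met 200 nmole of a 16-mer random double-stranded DNA library in Tris/NaCl/DTT/glycerol buffer for 30 min at room temperature before washing, 0.1% formaldehyde crosslinking, proximity ligation (BsaI/T4 ligase, 1 h, 37 °C), PCR and Illumina NextSeq500 sequencing.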

The next assay addresses ETV5 (Homo sapiens, UniProt P41161 1-510). Conditions: protein: recombinant; tags: N-terminal GST; dsDNA, one strand shown. The method in brief: as §1
For the next assay, the target named is HSF1 (Homo sapiens, UniProt Q00613 1-529). Conditions: protein: recombinant; tags: N-terminal GST; chain copies: 3; dsDNA, one strand shown. Summed up:
as §1

In the next assay the target is T2, SPIC (Homo sapiens, UniProt Q8N5J4 1-248).
T2 sequence: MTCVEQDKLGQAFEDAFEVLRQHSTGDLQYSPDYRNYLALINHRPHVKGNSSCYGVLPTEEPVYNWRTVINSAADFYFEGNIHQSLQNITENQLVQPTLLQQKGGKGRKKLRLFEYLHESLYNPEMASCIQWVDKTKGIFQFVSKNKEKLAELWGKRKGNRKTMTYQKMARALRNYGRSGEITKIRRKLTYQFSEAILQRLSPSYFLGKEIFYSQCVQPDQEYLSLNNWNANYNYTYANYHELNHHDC
Conditions: protein: recombinant; tags: N-terminal GST; dsDNA, one strand shown. The method in brief: as §1

Another assay deals with ELF4 (Homo sapiens, UniProt Q99607 1-663). Particulars: protein: recombinant; tags: N-terminal GST; dsDNA, one strand shown. Summed up: as §1
Sequence of ELF4 (Q99607 whole entry): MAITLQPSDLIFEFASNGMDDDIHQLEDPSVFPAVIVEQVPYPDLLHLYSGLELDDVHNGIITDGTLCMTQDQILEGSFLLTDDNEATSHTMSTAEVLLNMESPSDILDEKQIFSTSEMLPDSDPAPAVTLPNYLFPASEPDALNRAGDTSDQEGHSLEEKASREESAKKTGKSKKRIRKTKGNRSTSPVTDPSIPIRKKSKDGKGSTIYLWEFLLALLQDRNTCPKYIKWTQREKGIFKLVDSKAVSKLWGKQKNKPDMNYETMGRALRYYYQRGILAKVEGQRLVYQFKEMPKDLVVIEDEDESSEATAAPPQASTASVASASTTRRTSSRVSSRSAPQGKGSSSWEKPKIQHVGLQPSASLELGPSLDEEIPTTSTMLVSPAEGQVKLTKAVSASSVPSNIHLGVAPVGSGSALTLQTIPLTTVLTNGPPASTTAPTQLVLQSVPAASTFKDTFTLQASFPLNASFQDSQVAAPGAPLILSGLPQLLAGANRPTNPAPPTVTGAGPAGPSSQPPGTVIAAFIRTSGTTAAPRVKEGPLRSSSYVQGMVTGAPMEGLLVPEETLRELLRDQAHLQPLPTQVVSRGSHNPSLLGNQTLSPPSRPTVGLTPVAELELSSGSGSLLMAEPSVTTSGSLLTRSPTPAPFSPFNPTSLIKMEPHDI
The target in a further assay is T3, ELK4 (Homo sapiens, UniProt P28324-2 1-405).
T3 sequence: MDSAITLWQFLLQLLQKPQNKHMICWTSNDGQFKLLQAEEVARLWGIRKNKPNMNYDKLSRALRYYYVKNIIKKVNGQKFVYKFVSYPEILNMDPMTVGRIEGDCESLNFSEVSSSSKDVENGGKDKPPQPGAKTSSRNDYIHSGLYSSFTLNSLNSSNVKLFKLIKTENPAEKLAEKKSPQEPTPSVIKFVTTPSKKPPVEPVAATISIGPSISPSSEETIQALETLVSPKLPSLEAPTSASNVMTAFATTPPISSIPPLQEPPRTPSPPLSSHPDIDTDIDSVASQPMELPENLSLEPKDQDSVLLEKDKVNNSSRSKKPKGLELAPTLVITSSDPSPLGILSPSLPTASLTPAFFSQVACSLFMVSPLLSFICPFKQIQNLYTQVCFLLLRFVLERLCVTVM
Particulars: protein: recombinant; tags: N-terminal GST; dsDNA, one strand shown. The method in brief: as §1

The target in another assay is T4, ETV2 (Homo sapiens, UniProt O00321 1-342).
T4 sequence: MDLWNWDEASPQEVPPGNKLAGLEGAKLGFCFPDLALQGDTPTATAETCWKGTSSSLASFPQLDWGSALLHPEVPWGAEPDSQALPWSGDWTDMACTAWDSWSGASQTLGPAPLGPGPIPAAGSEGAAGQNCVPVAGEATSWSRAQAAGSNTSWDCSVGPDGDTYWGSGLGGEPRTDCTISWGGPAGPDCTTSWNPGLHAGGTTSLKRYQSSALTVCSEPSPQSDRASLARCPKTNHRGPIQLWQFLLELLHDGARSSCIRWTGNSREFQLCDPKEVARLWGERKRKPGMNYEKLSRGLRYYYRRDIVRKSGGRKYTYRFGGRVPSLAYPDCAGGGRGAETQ
Particulars: protein: recombinant; tags: N-terminal GST; dsDNA, one strand shown. Summed up: as §1

In the next assay the target is T5, ELF3 (Homo sapiens, UniProt P78545 1-371).
T5 sequence: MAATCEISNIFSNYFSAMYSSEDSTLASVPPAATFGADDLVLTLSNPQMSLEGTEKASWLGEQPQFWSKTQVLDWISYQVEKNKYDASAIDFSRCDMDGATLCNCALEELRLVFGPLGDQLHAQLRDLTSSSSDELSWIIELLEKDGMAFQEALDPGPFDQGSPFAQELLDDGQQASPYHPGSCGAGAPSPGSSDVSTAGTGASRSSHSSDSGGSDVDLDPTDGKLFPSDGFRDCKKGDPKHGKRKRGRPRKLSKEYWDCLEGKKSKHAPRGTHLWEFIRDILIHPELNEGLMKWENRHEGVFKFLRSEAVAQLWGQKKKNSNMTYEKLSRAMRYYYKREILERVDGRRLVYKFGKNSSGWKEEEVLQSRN
Particulars: protein: recombinant; tags: N-terminal GST; dsDNA, one strand shown. The method in brief:
as §1

In a further assay the target is CRX (Homo sapiens, UniProt O43186 1-299). Conditions: protein: recombinant; tags: N-terminal GST; dsDNA, one strand shown. Summed up: as §1
Sequence of CRX (O43186 whole entry): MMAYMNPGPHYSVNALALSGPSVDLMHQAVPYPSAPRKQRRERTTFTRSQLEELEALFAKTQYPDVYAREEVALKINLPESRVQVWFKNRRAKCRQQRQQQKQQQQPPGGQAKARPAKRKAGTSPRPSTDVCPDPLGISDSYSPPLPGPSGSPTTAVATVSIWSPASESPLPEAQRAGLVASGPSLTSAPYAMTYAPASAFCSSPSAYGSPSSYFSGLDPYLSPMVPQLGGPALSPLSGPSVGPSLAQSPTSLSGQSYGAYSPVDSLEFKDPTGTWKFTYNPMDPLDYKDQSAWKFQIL
The next assay concerns the target ETV1 (Homo sapiens, UniProt P50549 1-477). Particulars: protein: recombinant; tags: N-terminal GST; dsDNA, one strand shown. Summed up: as §1
The target in a further assay is T6, ERF (Homo sapiens, UniProt P50548 1-548).
T6 sequence: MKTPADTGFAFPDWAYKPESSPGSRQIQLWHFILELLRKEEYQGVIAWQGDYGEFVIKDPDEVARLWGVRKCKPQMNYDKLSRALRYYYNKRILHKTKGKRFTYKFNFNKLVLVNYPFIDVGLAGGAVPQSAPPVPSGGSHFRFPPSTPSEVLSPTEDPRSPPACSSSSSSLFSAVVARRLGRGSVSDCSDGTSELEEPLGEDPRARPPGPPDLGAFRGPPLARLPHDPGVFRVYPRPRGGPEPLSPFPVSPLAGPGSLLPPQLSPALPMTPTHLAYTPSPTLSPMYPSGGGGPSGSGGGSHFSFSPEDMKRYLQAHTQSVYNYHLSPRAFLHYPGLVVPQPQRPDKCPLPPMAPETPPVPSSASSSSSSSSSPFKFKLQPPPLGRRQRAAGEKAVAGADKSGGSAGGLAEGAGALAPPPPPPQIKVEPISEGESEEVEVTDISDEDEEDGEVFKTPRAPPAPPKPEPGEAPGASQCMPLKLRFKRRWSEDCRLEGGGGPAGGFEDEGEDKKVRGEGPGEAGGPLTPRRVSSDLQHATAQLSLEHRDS
Particulars: protein: recombinant; tags: N-terminal GST; dsDNA, one strand shown. The method in brief:
as §1

The target of the next assay is T7, ETV3L (Homo sapiens, UniProt Q6ZN32 1-361).
T7 sequence: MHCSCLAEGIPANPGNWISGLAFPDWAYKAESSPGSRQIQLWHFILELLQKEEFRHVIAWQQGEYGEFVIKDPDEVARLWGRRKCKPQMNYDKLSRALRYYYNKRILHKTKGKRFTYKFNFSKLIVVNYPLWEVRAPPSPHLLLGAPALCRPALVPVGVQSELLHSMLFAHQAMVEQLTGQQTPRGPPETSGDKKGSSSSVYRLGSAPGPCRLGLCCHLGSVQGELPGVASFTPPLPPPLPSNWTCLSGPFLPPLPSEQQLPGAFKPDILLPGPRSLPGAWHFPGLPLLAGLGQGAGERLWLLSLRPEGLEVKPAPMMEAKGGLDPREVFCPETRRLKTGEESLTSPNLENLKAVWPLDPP
Conditions: protein: recombinant; tags: N-terminal GST; dsDNA, one strand shown. Summed up: as §1

A further assay addresses T8, ETS2 (Homo sapiens, UniProt P15036 1-469).
T8 sequence: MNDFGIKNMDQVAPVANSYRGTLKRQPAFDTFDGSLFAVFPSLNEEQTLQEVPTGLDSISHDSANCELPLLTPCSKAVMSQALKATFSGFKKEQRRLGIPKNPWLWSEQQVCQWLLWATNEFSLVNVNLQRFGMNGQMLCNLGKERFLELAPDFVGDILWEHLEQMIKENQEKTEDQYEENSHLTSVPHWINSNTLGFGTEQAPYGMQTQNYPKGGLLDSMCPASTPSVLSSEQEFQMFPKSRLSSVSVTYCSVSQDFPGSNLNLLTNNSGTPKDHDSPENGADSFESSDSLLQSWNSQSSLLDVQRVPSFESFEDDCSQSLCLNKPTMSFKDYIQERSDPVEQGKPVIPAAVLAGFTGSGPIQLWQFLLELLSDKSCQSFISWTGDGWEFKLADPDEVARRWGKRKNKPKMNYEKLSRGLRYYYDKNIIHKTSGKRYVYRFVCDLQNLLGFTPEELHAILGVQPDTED
Conditions: protein: recombinant; tags: N-terminal GST; dsDNA, one strand shown. The method in brief: as §1

The next assay addresses T9, SPDEF (Homo sapiens, UniProt O95238 1-335).
T9 sequence: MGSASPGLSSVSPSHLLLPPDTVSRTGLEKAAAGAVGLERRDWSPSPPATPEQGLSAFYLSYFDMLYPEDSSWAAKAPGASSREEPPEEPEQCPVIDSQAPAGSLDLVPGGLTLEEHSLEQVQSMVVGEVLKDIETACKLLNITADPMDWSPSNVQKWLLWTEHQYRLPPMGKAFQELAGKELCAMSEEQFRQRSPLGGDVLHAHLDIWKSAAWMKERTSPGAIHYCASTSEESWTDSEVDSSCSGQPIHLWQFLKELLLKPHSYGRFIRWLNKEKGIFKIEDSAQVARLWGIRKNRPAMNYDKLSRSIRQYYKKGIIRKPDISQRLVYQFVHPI
Particulars: protein: recombinant; tags: N-terminal GST; dsDNA, one strand shown. The method in brief: as §1

Another assay concerns the target T10, ETV7 (Homo sapiens, UniProt Q9Y603 1-341).
T10 sequence: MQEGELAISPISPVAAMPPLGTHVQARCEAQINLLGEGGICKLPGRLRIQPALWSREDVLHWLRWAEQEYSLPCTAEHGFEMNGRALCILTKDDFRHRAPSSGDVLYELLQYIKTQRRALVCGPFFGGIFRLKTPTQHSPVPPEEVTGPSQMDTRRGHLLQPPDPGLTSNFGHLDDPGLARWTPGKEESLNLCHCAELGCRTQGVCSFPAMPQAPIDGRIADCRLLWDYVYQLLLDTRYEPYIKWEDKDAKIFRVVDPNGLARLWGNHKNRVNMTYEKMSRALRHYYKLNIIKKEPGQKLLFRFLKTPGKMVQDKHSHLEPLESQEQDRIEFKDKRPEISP
Conditions: protein: recombinant; tags: N-terminal GST; dsDNA, one strand shown. The method in brief:
as §1

For the next assay, the target named is T11, ELF5 (Homo sapiens, UniProt Q9UKW6-2 1-255).
T11 sequence: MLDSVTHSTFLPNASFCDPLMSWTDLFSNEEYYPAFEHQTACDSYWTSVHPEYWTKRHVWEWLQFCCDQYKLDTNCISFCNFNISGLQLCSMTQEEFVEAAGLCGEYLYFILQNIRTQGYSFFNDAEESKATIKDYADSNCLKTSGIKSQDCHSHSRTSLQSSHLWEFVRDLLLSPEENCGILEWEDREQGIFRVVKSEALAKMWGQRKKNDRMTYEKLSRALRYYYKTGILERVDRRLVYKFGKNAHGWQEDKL
Particulars: protein: recombinant; tags: N-terminal GST; dsDNA, one strand shown. Summed up: as §1

For another assay, the target named is T12, ETV3 (Homo sapiens, UniProt P41162-2 1-143).
T12 sequence: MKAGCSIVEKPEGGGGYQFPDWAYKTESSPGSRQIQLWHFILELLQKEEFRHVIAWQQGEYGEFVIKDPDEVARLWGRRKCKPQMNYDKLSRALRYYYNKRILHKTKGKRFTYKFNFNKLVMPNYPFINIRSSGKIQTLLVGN
Particulars: protein: recombinant; tags: N-terminal GST; dsDNA, one strand shown. The method in brief: as §1

For the next assay, the target named is ETV6 (Homo sapiens, UniProt P41212 1-452). Conditions: protein: recombinant; tags: N-terminal GST; dsDNA, one strand shown. The method in brief: as §1
Sequence of ETV6 (P41212 whole entry): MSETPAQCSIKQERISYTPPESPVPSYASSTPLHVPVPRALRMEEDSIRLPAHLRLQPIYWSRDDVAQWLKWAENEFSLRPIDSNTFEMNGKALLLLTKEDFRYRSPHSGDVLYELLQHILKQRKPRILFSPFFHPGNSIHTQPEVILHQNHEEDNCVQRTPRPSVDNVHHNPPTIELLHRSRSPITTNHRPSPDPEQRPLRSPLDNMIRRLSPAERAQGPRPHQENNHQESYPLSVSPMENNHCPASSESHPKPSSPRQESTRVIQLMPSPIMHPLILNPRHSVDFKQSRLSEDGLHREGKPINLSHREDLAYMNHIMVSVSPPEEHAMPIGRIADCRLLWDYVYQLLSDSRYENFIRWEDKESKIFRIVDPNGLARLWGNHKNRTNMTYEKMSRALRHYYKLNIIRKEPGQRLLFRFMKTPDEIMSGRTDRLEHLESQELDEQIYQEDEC

Sequence of ETV1 (P50549 whole entry): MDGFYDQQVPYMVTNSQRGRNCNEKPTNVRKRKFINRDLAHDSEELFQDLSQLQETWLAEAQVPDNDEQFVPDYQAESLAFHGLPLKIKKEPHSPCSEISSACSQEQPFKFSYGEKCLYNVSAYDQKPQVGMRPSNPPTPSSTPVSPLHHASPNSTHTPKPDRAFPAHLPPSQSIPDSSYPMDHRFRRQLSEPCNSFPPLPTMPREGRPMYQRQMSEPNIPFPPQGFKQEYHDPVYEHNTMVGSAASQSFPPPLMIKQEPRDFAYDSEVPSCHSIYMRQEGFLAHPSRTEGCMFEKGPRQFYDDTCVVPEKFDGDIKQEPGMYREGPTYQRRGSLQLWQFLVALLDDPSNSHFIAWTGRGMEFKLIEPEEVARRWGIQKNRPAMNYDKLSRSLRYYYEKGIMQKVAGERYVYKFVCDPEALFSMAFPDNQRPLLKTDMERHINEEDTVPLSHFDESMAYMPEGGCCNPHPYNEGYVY
Sequence of ETV5 (P41161 whole entry): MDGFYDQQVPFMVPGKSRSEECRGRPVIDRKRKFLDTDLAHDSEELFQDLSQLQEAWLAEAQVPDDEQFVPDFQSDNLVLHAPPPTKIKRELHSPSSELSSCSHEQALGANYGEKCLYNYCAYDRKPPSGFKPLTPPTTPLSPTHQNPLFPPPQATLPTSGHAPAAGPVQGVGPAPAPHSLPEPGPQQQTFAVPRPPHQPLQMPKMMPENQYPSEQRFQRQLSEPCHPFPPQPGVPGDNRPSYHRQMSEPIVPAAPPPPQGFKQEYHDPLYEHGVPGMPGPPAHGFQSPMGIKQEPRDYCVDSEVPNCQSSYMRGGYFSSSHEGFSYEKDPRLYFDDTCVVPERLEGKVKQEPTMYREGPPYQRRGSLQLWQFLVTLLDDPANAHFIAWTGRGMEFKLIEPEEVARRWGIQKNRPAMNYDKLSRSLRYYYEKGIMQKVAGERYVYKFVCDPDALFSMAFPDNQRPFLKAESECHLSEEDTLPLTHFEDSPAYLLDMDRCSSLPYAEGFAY
Sequence of HSF1 (Q00613 whole entry): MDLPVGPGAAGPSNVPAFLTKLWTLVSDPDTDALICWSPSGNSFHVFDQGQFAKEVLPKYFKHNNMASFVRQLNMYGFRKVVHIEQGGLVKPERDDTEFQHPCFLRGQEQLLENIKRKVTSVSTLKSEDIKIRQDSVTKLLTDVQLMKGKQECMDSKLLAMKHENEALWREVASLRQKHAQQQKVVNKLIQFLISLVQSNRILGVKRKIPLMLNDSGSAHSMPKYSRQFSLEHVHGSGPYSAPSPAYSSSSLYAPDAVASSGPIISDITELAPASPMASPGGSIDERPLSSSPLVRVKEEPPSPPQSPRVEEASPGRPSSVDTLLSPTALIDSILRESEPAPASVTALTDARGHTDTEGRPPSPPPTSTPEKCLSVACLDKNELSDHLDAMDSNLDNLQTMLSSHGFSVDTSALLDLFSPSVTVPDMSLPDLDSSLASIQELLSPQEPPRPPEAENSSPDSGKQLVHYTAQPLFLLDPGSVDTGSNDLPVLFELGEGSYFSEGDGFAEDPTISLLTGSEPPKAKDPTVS

Consider CACTAA, for which the binding signal with FEV is 1.12 fold enrichment (6-mer frequency, TF over GST control); with ETV5 it was 1.13 fold enrichment (6-mer frequency, TF over GST control); with HSF1, 1.29 fold enrichment (6-mer frequency, TF over GST control); in the assay with SPIC, 1.25 fold enrichment (6-mer frequency, TF over GST control); in the assay with ELF4, 1.2 fold enrichment (6-mer frequency, TF over GST control); in the assay with ELK4 it was 1.2 fold enrichment (6-mer frequency, TF over GST control). Besides, the binding signal is 1.2 fold enrichment (6-mer frequency, TF over GST control) with ETV2; 1.3 fold enrichment (6-mer frequency, TF over GST control) in the assay with ELF3; 1.67 fold enrichment (6-mer frequency, TF over GST control) in the assay with CRX; 1.12 fold enrichment (6-mer frequency, TF over GST control) with ETV1; 1.21 fold enrichment (6-mer frequency, TF over GST control) with ERF; 1.28 fold enrichment (6-mer frequency, TF over GST control) with ETV3L. Also, the binding signal with ETS2 was 1.18 fold enrichment (6-mer frequency, TF over GST control); with SPDEF, 1.15 fold enrichment (6-mer frequency, TF over GST control); in the assay with ETV7, 1.19 fold enrichment (6-mer frequency, TF over GST control); with ELF5, 1.14 fold enrichment (6-mer frequency, TF over GST control); with ETV3, 1.07 fold enrichment (6-mer frequency, TF over GST control); with ETV6 it was 1.12 fold enrichment (6-mer frequency, TF over GST control).
